Data from PubChem BioAssay (NCI).
Compounds without any hit were thinned out: in the full panel of roughly 83,000, 20% have a hit.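 Results are percent growth after 48 hours of single-concentration exposure. 100 means growth as in untreated cells, lower positive values show inhibition; negative values down to -100 show cell death.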 Unmarked numbers belong to inactive results. Calls of active or inactive are those of the source. The calls were made as follows: active = growth percent below 10; inactive = the rest.

Experiments:
Test in all cases: NCI-60 one-dose screen, 48 h (100 = growth as untreated, 0 = no growth, -100 = all killed)
Conditions in all cases: 10 µM unless noted
[1] = tested on: NCI-H23 lung
[2] = tested on: NCI-H226 lung
[3] = tested on: NCI-H322M lung
[4] = tested on: HOP-62 NSCLC
[5] = tested on: NCI-H460 lung
[6] = tested on: HOP-92 NSCLC
[7] = tested on: NCI-H522 lung
[8] = tested on: A549/ATCC NSCLC
[9] = tested on: 786-0 renal
[10] = tested on: COLO 205 colon

| SMILES | growth [1] | growth [2] | growth [3] | growth [4] | growth [5] | growth [6] | growth [7] | growth [8] | growth [9] | growth [10] |
| --- | --- | --- | --- | --- | --- | --- | --- | --- | --- | --- |
| C=C(C)[C@@H]1CC[C@]2(CO)CC[C@]3(C)[C@H](CC[C@@H]4[C@@]5(C)CCC(NCCc6ccc(O)cc6)C(C)(C)[C@@H]5CC[C@]43C)[C@@H]12 (stereo not given in full) | -86.6% (active) | 66.8% | -76.5% (active) | -77.5% (active) | -89.5% (active) | -93.2% (active) | -81.3% (active) | -87.1% (active) | -92.7% (active) | -76.4% (active) |
| COc1cc(C(=O)/C=C/c2ccc(N3CCN(C)CC3)cc2)cc(OC)c1OC | 90% | 101% | 89.7% | 91.4% | 100% | 98.5% | 77.7% | 101% | 106% | 91.3% |
| O=C1CCC(C(=O)NN(c2ccccc2)c2ccccc2)N1 (stereo not given) | 108% | 96.3% | 107% | 101% | 101% | 69.6% | 96.5% | 103% | 48.9% | 111% |
| CCCn1c(=S)sc2c1nc(C)n1c(Nc3ccccc3)nnc21 | 26.6% | 66.9% | 83.9% | 75.5% | 45.3% | 48.9% | 12.4% | 66.1% | 54.8% | 128% |
| COc1cc2cc(Oc3ccc(NC(=O)Nc4ccccc4)cc3)c(C)nc2cc1OCCN1CCCCC1 | 96.5% | 99.8% | 114% | 94.9% | 33% | 55.7% | 106% | 78.6% | 68.3% | 69.3% |
| N#Cc1c(N2CCOCC2)nc(=S)[nH]c1-c1ccccc1 | 87.6% | 72.5% | 76.4% | 51.3% | 68.9% | -7.41% (active) | 59.6% | 85.6% | 82.9% | 77.3% |
| C(/C=C/c1ccccc1)=Nc1ccc(CCc2ccc(N=C/C=C/c3ccccc3)cc2)cc1 | 85.2% | 95.9% | 97.6% | 98.2% | 54.8% | 107% | 76.6% | 104% | 106% | 101% |
| COc1ccc(-c2ccc(=O)oc2C#Cc2cc(OC)c(OC)c(OC)c2)cc1O | 44.2% | 51.7% | 31.5% | -28.1% (active) | -4.6% (active) | 51.4% | 4.45% (active) | 28.7% | 11.8% | 47.2% |
| OC(c1ccccc1)(c1ccccc1)c1ccccc1-c1ccccc1 | 83.9% | 91.9% | 101% | 90.4% | 93.1% | 67.1% | 75.9% | 81.8% | 95.9% | 81% |
| C#CCOc1ccc2ncnc(Nc3cccc(NC(=O)CCl)c3)c2c1 | 73.5% | 88.3% | 92.1% | 93.2% | 49.2% | 85% | 38.9% | 67% | 72.6% | 96.7% |
| CCN(CC)CCNC(=O)c1ccc(-c2nc3ccc4[nH]ncc4c3c3c2CCCC3)cc1 | 65.3% | 64.7% | 55.8% | 57.3% | 60.5% | 73% | 50.6% | 56.1% | 50.6% | 63.6% |
| O=C1OCC2=C1C(c1cccc(F)c1)c1cc3c(cc1N2CCO)OCO3 (stereo not given) | 33.4% | 67.6% | 51.2% | 32% | 14.2% | 34.6% | 12.5% | 43% | 24.5% | 7.08% (active) |
| Cc1ccc(Nc2nc(-c3ccc(F)cc3)c(C#N)c(=O)n2C)cc1 | 66.7% | 64% | 74.8% | 50.9% | 84.5% | 0.0271% (active) | 49.7% | 61.7% | 67.5% | 66.8% |
| O=C1NC(=O)c2c1c1c3ccccc3[nH]c1c1oc3cc(Br)ccc3c21 | 76.2% | 58.9% | 75.7% | 65.9% | 36.8% | 87.9% | 50.6% | 84.7% | 81.7% | 72.3% |
| COc1ccc(-c2cn(-c3ccc(Cl)cc3)c(SCC(=O)c3ccc([N+](=O)[O-])cc3)n2)cc1 | 86.9% | 91.3% | 81.1% | 50.4% | 91.5% | 28% | 70.7% | 101% | 52.9% | 110% |
| CC[C@H](C)[C@H](NC(=O)[C@H](CCCNC(=N)N)NC(=O)[C@H](Cc1c[nH]c2ccccc12)NC(=O)[C@@H](NC(=O)[C@H](CCCCN)NC(=O)[C@H](CCCCN)NC(=O)[C@@H](NC(=O)[C@@H](NC(=O)[C@@H](NC(=O)[C@H](CCCCN)NC(=O)[C@H](Cc1ccccc1)NC(=O)[C@H](CCCCN)NC(=O)[C@H](CCCCN)NC(=O)[C@H](Cc1ccccc1)NC(=O)[C@@H](NC(=O)[C@@H](N)CCCCN)[C@@H](C)CC)[C@@H](C)O)[C@@H](C)CC)[C@@H](C)CC)C(C)C)C(=O)N[C@@H](Cc1ccccc1)C(=O)NCC(=O)N[C@@H](CCCNC(=N)N)C(=O)N[C@@H](Cc1ccccc1)C(N)=O | -37.9% (active) | 1.83% (active) | -50.5% (active) | -41.7% (active) | -5.53% (active) | -20.3% (active) | 14.1% | -40.6% (active) | -31.3% (active) | -55.3% (active) |
| N=c1sc(Cc2cc(Cl)ccc2Cl)cn1CC(=O)c1ccccc1 | 68.4% | 66.3% | 56.4% | 74.6% | 20.3% | 51.2% | 39.8% | 30% | 78.4% | 72.1% |
| Cn1cc(-c2csc(-c3cn(C)c4ccc(Br)cc34)n2)c2cnccc21 | -28.7% (active) | 102% | -32.6% (active) | -79% (active) | -76.4% (active) | -90.9% (active) | -67.5% (active) | -75.1% (active) | -92.4% (active) | -77.8% (active) |
| Cc1ccc(C)n1/C=C/n1c(C)ccc1C | 94.7% | 99% | 103% | 114% | 110% | 75% | 83.8% | 95.5% | 107% | 96.9% |
| Cc1c(Cl)cccc1C(=O)Nc1nc2c(s1)CN(C(=O)Nc1cccc(C(F)(F)F)c1)CC2 | 21.5% | 39.3% | 46.6% | 37.2% | 7.19% (active) | 38.3% | 15.1% | 22.5% | 29.1% | 7.09% (active) |
| N#Cc1nc(-c2ccc(F)cc2)oc1S(=O)(=O)N1CCN(c2ccc(F)cc2)CC1 | 72.8% | 91.7% | 100% | 109% | 102% | 123% | 43.5% | 104% | 100% | 86.7% |
| CC(C)CCSc1nc(Nc2ccccc2)c(C#N)c(-c2ccccc2)n1 | 50.1% | 90.3% | 34.3% | 19.7% | 14.6% | 21.8% | 69.8% | 14.8% | 8.79% (active) | 46% |
| S=c1ssnc1-c1cccs1 | 85% | 96.1% | 94.5% | 103% | 107% | 80.5% | 96.3% | 117% | 65.1% | 115% |
| O=C(Cn1nnc2ccccc21)Nc1ccc(-c2nc3ccccc3s2)cc1 | 80.7% | 67.5% | 103% | 101% | 83% | 73.1% | 79.3% | 93.6% | 95% | 105% |
| Cn1cc(-c2nonc2-c2c[nH]c3ccccc23)c2ccccc21 | 29.7% | 44.5% | 33.9% | 14.3% | 4.95% (active) | 5.1% (active) | -5.43% (active) | 18.3% | 23% | -22.7% (active) |
| COc1cc(/C=N/Nc2ccccc2F)cc(OC)c1OC | 101% | 95.6% | 91.3% | 94.4% | 101% | 99.1% | 68.7% | 95.5% | 90.4% | 109% |
